Laboratory results published in PubChem BioAssay (EPA / NIEHS).
Records with an inconclusive call do not appear. Activity calls are given as the source filed them. Rule for the calls, unless noted: active = hit-call score of the fitted dose curve at least 0.9, where 1 is the maximum; inactive = score below 0.9.

What was measured:
[1] = molecular target: CCAAT/enhancer-binding protein beta (Homo sapiens) (UniProt P17676); assay: ATG_C_EBP_CIS: Attagene CIS-FACTORIAL HepG2 Assay for human CCAAT/Enhancer Binding Protein (C/EBP) beta (AID 2282927); settings: HepG2 Attagene cis-factorial transcription factor reporter; actives raise or lower the signal
Method in brief: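 RT-PCR/capillary electrophoresis fluorescence of reporter mRNA, 24 h post-dose, in HepG2 cells carrying transfected cis-promoter reporter units. Bidirectional curve fitting against DMSO baseline captures gain or loss of signal.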

[2] = ATG_CMV_CIS: Attagene CIS-FACTORIAL HepG2 Assay for human CMV (Internal Marker) (AID 2282928); settings: HepG2 CMV promoter reporter, transcription factor profiling; actives raise or lower the signal;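 note: endpoint acts as a background internal control marker rather than a target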
Method in brief: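 Cell system: HepG2, transiently transfected multiple reporter units under cis promoters. Exposure: 24 h. Detection: RT-PCR, FAM labeling, HpaI digestion, capillary electrophoresis. Analysis: bidirectional, DMSO baseline.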

[3] = molecular target: Aryl hydrocarbon receptor (Homo sapiens) (UniProt P35869); assay: ATG_Ahr_CIS: Attagene CIS-FACTORIAL HepG2 Assay for human Aryl Hydrocarbon Receptor (Ahr) (AID 2282930); settings: HepG2 AhR cis-factorial reporter transcription; actives raise or lower the signal
Method in brief: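 HepG2 cells transiently transfected with cis-element-driven multiplexed reporter transcription units; endogenous transcription factor activity measured as reporter mRNA 24 h after dosing. RT-PCR, 6-FAM labelling, HpaI digestion, capillary electrophoresis; bidirectional fitting versus DMSO baseline.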

[4] = molecular target: Hypoxia-inducible factor 1-alpha (Homo sapiens) (UniProt Q16665); assay: ATG_HIF1a_CIS: Attagene CIS-FACTORIAL HepG2 Assay for human Hypoxia Inducible Factor 1 (HIF1A) (AID 2282951); settings: HepG2 Attagene cis-factorial HIF1a reporter transcription; actives raise or lower the signal
Method in brief: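 Activity is fitted in both directions relative to DMSO. Reporter transcripts are read by RT-PCR, fluorescent primer extension and capillary electrophoresis after 24 h chemical treatment. The cells are HepG2 carrying transiently transfected cis-element-driven reporter units responding to endogenous factors.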

[5] = molecular target: Hepatocyte nuclear factor 6 (Homo sapiens) (UniProt Q9UBC0); assay: ATG_HNF6_CIS: Attagene CIS-FACTORIAL HepG2 Assay for human Hepatocyte Nuclear Factor 6 (HNF6) (AID 2282952); settings: HepG2 Attagene cis-factorial HNF6 reporter transcription; actives raise or lower the signal
Method in brief: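 HepG2 cells transiently transfected with cis-element-driven multiplexed reporter units measuring endogenous transcription factor activity. After 24 h exposure, reporter mRNA quantified by RT-PCR, FAM-labelled fragments and capillary electrophoresis; bidirectional fitting versus DMSO.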

[6] = molecular target: Heat shock factor protein 1 (Homo sapiens) (UniProt Q00613); assay: ATG_HSE_CIS: Attagene CIS-FACTORIAL HepG2 Assay for human Heat Shock Transcription Factor 1 (HSE) (AID 2282953); settings: HepG2 HSE cis-reporter, Attagene RNA transcription; actives raise or lower the signal
Method in brief: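 Read-out: fluorescence of reporter-specific RT-PCR fragments separated by capillary electrophoresis. HepG2 carrying transfected cis-element reporter units; 24 h dosing; activity fitted in both directions relative to DMSO baseline.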

[7] = ATG_TA_CIS: Attagene CIS-FACTORIAL HepG2 Assay for human TA Basal Promoter (AID 2282964); settings: HepG2 Attagene CIS-factorial TA basal promoter reporter; actives raise or lower the signal
Method in brief: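 Transfected HepG2, 24 h compound exposure; RNA → RT-PCR → FAM primer extension → HpaI cut → CE fluorescence. Gain/loss-of-signal fitted against DMSO negative control. Background-control readout.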

[8] = ATG_TCF_b_cat_CIS: Attagene CIS-FACTORIAL HepG2 Assay for human T-Cell-Factor with beta-catenin (TCF/b-cat) (AID 2282965); settings: HepG2 TCF/beta-catenin cis-reporter transcription, actives raise or lower the signal
Method in brief: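 HepG2 cells transiently transfected with multiple cis-promoter-regulated reporter transcription units, so endogenous transcription factor activity is measured. Reporter mRNA read 24 hours after dosing by RT-PCR, fluorescent labelling and capillary electrophoresis; bidirectional fitting against DMSO.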

[9] = ATG_TGFb_CIS: Attagene CIS-FACTORIAL HepG2 Assay for human Transforming Growth Factor (TGF) (AID 2282967); settings: HepG2 Attagene CIS TGFb reporter, mRNA transcription; actives raise or lower the signal
Method in brief: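 Readout: fluorescently labeled reporter cDNA fragments resolved by capillary electrophoresis after RT-PCR. Transfected HepG2 cells dosed for 24 h; endogenous TF activity at TGFB1-linked cis element; gain or loss fitted relative to DMSO.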

[10] = ATG_VDRE_CIS: Attagene CIS-FACTORIAL HepG2 Assay for human Vitamin D Receptor Element (VDRE) (AID 2282968); settings: HepG2 VDRE cis-reporter transcription, actives raise or lower the signal
Method in brief: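 HepG2 cells transiently transfected with cis-element reporter units, dosed 24 h; reporter mRNA measured by RT-PCR, 6-FAM labeling, HpaI digestion and capillary electrophoresis. Activity fitted bidirectionally against DMSO baseline.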

[11] = ATG_M_32_TRANS: Attagene TRANS-FACTORIAL HepG2 Assay for M32 Transcription Factor (Internal Marker) (AID 2282984; active = hit-call score of the fitted dose curve at least 0.9, where 1 is the maximum;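 note: transcript level of a background control reporter unit measured by RT-PCR and capillary electrophoresis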); settings: HepG2 Attagene TRANS M32 internal marker reporter
Method in brief: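 HepG2 cells transiently transfected with multiple GAL4-UAS reporter transcription units, dosed for 24 hours; reporter mRNA quantified by RT-PCR, 6-FAM primer extension, HpaI digestion and capillary electrophoresis. Gain-of-signal fitted versus DMSO baseline; internal background-control marker.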

[12] = molecular target: Transcriptional activator Myb (Homo sapiens) (UniProt P10242); assay: ATG_Myb_CIS: Attagene CIS-FACTORIAL HepG2 Assay for human Myeloblastosis (Myb) Proto-Oncogene Transcription Factor (AID 2282986); settings: HepG2 Attagene CIS-FACTORIAL Myb reporter transcription; actives raise or lower the signal
Method in brief: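 Reporter mRNA is quantified by RT-PCR and capillary electrophoresis 24 h after dosing HepG2 cells transfected with cis-regulated reporter units, which track endogenous transcription factor activity. Gain and loss of signal are fitted versus DMSO baseline.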

[13] = molecular target: Myc proto-oncogene protein (Homo sapiens) (UniProt P01106); assay: ATG_Myc_CIS: Attagene CIS-FACTORIAL HepG2 Assay for human Myelocytomatosis (Myc) Proto-Oncogene Transcription Factor (AID 2282990); settings: HepG2, Attagene cis-reporter transcription factor activity; actives raise or lower the signal
Method in brief: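 HepG2 cells transiently transfected with multiple cis-promoter-driven reporter transcription units, so endogenous TF activity is read. After 24 h compound exposure, reporter mRNA was quantified by RT-PCR, 6-FAM labelling, HpaI digestion and capillary electrophoresis; bidirectional fit versus DMSO.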

[14] = ATG_NF_kB_CIS: Attagene CIS-FACTORIAL HepG2 Assay for human Nuclear Factor Kappa B (NF-kB) (AID 2282991); settings: HepG2 Attagene cis-factorial NF-kB reporter mRNA; actives raise or lower the signal
Method in brief: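 Readout is reporter transcript level, gain or loss versus DMSO, measured 24 h post-dose via RT-PCR, fluorescent labelling and capillary electrophoresis. Human HepG2 liver cells carried transiently transfected CIS reporter constructs reflecting endogenous factors.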

[15] = ATG_NRF2_ARE_CIS: Attagene CIS-FACTORIAL HepG2 Assay for human Nuclear Factor Erythroid 2 Related Factor 2 (NFR2) response to Antioxidant Response Elements (ARE) (AID 2282992); settings: HepG2 Attagene ARE/NRF2 reporter, transcription factor activity; actives raise or lower the signal;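 for AC50: reporter mRNA level measured by RT-PCR and capillary electrophoresis fluorescence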
Method in brief: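 Cis-factorial assay: transfected HepG2 reporter library, 24 h dosing, mRNA readout via RT-PCR/CE; DMSO-referenced bidirectional analysis.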

[16] = ATG_Oct_MLP_CIS: Attagene CIS-FACTORIAL HepG2 Assay for human Octamer-Binding Transcription Factor (Oct) (AID 2282993); settings: HepG2 Attagene cis-factorial Oct reporter, mRNA; actives raise or lower the signal
Method in brief: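 Read-out: reporter mRNA via RT-PCR plus capillary electrophoresis of 6-FAM-labelled fragments. Transiently transfected HepG2, 24 h exposure, endogenous TF activity on cis elements. Gain or loss of signal fitted relative to DMSO.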

[17] = ATG_RORE_CIS: Attagene CIS-FACTORIAL HepG2 Assay for human RAR-related Orphan Receptor Element (RORE) (AID 2282959); settings: HepG2 Attagene cis-factorial RORE reporter, mRNA; actives raise or lower the signal
Method in brief: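 RORE reporter transcripts reflecting endogenous factor activity were read after 24 h compound exposure of transfected HepG2 cells, using reverse transcription, PCR, fluorescent labelling and capillary electrophoresis sizing. Gain or loss fitted against DMSO.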

[18] = molecular target: Cellular tumor antigen p53 (Homo sapiens) (UniProt P04637); assay: ATG_p53_CIS: Attagene CIS-FACTORIAL HepG2 Assay for human p53 Transcription Factor (AID 2282994); settings: HepG2 p53 cis-element reporter, Attagene mRNA; actives raise or lower the signal
Method in brief: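 Using HepG2 hepatoma cells carrying cis-acting multiplexed reporters, mRNA induction is detected after a 24 h exposure. Gain- and loss-of-signal responses are fitted relative to DMSO-treated cells.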

[19] = ATG_TAL_CIS: Attagene CIS-FACTORIAL HepG2 Assay for human TAL Basal Promoter (AID 2282966); settings: HepG2 Attagene cis-factorial TAL promoter reporter; actives raise or lower the signal;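 note: background control endpoint measuring basal TAL promoter reporter mRNA not a specific factor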
Method in brief: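 HepG2 cells transiently transfected with multiplexed cis-promoter reporter units, dosed 24 h. Reporter mRNA quantified by RT-PCR, 6-FAM labelling, HpaI digestion and capillary electrophoresis; TAL basal promoter serves as background control, fitted bidirectionally versus DMSO.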

[20] = ATG_XTT_Cytotoxicity: Cytotoxicity Assessment in the Attagene TRANS-FACTORIAL HepG2 Assay (AID 2283584; active = hit-call score of the fitted dose curve at least 0.9, where 1 is the maximum)
Method in brief: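 HepG2 cells transiently transfected with GAL4-UAS multiple reporter units, dosed 24 h; cytotoxicity read by XTT as loss of signal versus DMSO baseline.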

Measured: AC50

Aryl hydrocarbon receptor (Homo sapiens), sequence (P35869 whole entry, looked up): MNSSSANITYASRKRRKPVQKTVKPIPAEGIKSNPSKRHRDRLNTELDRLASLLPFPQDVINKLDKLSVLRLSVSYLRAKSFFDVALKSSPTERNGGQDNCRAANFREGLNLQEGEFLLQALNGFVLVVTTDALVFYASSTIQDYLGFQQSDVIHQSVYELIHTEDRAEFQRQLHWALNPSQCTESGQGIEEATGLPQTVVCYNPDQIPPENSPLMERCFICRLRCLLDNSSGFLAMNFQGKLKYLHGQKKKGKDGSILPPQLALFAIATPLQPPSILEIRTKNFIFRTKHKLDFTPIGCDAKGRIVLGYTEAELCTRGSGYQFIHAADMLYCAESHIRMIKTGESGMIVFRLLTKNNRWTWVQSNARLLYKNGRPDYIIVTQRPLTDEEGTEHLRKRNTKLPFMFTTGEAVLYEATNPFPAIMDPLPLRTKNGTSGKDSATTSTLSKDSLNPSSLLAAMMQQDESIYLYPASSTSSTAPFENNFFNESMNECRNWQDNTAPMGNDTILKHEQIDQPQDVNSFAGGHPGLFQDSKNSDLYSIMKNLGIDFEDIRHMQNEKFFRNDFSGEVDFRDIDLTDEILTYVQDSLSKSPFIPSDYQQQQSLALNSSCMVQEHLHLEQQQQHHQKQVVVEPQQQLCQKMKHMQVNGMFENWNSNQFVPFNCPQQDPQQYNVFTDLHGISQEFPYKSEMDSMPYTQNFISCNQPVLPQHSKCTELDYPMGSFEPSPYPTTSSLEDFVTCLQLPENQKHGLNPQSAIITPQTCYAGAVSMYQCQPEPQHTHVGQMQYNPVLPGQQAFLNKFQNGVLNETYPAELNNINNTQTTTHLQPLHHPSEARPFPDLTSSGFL
Transcriptional activator Myb (Homo sapiens), sequence (P10242 whole entry, looked up): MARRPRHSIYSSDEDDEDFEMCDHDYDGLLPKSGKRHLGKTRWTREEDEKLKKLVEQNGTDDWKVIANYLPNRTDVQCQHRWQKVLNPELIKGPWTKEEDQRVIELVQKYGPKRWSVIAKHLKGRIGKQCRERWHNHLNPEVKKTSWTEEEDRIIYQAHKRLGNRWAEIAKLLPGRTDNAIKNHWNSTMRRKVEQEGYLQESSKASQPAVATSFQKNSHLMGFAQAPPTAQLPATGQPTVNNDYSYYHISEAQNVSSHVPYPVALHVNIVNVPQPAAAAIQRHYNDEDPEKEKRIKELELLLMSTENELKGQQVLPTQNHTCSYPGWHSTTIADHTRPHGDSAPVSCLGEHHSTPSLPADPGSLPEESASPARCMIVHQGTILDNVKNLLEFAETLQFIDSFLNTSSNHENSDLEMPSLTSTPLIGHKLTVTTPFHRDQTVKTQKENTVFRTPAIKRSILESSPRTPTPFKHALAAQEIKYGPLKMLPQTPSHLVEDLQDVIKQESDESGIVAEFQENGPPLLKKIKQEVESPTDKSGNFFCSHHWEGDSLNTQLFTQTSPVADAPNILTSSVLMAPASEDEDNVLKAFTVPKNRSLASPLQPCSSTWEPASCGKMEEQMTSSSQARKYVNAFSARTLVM
Hypoxia-inducible factor 1-alpha (Homo sapiens), sequence (Q16665 whole entry, looked up): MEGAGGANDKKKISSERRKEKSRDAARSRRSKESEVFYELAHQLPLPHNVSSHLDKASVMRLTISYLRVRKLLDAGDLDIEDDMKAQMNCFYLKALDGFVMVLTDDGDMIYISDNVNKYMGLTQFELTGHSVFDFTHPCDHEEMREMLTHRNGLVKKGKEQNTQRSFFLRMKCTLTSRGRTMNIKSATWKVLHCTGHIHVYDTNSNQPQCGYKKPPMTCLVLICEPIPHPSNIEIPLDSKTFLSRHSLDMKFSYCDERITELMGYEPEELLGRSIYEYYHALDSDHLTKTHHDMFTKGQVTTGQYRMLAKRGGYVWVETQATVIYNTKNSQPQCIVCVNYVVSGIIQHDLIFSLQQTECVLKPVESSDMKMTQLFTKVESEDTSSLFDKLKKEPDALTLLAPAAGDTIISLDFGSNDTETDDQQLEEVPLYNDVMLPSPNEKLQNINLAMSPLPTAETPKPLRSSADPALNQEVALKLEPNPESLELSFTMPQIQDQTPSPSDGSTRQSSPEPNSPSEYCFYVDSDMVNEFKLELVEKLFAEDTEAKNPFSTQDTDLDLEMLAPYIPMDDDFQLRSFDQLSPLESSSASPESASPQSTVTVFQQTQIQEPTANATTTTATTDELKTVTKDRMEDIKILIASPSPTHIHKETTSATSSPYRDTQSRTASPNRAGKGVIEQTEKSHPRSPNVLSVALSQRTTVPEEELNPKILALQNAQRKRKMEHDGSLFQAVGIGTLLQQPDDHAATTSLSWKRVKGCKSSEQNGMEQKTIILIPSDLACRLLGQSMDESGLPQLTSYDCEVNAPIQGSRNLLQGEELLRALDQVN
Hepatocyte nuclear factor 6 (Homo sapiens), sequence (Q9UBC0 whole entry, looked up, the tested form may be a part): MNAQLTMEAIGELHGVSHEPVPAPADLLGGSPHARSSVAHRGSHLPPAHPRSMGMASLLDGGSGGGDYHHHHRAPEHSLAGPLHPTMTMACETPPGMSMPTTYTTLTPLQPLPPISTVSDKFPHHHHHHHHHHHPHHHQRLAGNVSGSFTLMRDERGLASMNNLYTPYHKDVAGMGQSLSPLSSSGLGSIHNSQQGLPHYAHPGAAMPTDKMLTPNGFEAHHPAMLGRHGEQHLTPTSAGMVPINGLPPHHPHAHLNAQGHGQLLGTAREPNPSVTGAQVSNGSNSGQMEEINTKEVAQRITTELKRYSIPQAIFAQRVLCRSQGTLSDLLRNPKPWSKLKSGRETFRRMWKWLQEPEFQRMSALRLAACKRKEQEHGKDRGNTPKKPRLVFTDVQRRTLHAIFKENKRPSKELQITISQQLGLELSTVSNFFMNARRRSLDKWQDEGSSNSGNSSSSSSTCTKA
Cellular tumor antigen p53 (Homo sapiens), sequence (P04637 whole entry, looked up): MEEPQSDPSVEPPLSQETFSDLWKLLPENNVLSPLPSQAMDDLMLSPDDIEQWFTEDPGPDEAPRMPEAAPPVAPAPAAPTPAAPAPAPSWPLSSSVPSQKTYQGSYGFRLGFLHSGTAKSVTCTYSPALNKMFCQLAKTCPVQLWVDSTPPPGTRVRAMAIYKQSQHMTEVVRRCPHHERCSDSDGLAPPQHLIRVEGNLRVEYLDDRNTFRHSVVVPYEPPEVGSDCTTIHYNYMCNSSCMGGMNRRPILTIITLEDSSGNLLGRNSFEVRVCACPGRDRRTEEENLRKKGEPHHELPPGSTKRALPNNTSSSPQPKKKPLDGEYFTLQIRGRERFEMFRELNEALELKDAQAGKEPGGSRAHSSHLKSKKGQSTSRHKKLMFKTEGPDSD
Myc proto-oncogene protein (Homo sapiens), sequence (P01106 whole entry, looked up): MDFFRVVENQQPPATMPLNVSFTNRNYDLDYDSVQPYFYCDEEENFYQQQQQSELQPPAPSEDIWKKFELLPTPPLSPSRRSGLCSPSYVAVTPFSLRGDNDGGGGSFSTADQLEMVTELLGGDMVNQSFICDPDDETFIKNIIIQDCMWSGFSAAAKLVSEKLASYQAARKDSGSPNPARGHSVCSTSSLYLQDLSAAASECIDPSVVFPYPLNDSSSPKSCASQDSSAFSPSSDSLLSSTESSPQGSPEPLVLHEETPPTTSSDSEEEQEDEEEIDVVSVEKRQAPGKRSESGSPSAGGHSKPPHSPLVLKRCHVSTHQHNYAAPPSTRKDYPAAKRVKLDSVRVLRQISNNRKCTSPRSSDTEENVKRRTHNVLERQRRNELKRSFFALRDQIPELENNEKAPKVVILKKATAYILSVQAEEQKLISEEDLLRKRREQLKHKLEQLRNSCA
CCAAT/enhancer-binding protein beta (Homo sapiens), sequence (P17676 whole entry, looked up): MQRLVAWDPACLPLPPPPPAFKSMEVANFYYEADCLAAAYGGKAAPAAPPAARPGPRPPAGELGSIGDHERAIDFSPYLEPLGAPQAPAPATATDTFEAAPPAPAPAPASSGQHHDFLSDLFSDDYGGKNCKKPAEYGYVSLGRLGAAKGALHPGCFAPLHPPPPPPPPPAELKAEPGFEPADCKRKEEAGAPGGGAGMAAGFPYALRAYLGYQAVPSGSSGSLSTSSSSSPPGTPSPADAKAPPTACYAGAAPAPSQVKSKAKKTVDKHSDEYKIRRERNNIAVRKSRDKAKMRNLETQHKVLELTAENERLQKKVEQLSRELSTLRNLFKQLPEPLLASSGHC
Heat shock factor protein 1 (Homo sapiens), sequence (Q00613 whole entry, looked up, the tested form may be a part): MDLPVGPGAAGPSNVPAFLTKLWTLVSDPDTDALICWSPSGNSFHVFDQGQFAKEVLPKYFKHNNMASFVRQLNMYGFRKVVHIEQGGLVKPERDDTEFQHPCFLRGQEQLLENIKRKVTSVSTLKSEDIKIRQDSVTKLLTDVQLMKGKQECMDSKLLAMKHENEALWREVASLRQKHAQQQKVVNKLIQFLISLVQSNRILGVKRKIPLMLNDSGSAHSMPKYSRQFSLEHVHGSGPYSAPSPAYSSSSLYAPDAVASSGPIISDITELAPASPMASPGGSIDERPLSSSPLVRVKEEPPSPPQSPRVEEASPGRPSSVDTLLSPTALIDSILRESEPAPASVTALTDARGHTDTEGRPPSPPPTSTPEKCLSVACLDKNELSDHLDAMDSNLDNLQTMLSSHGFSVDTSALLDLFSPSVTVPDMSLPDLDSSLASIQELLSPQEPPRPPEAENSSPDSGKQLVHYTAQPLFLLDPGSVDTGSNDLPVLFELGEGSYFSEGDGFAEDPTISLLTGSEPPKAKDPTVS

CCN(CC)C(=S)S
active: [2] 100 µM | [15] 27.8 µM
not listed: [17] | [18] | [19] | [20]
inactive: all other assays above

O=[N+]([O-])c1cc([N+](=O)[O-])c2ccccc2c1
active: [2] 23.5 µM | [3] 8.37 µM | [15] 3.1 µM
not listed: [11] | [19] | [20]
inactive: all other assays above

Nc1ccccc1C(=O)Oc1ccc2ccccc2c1
active: [2] 77 µM | [6] 27.7 µM | [8] 164 µM | [19] 116 µM | [9] 12 µM | [12] 162 µM | [15] 31.7 µM | [16] 54.7 µM
not listed: [3] | [5] | [11] | [14]
inactive: all other assays above

N#Cc1cccc(C#N)c1
inactive: all assays above

CCC(C)c1cc(C(C)(C)C)cc(-n2nc3ccccc3n2)c1O (centres undefined)
inactive: all assays above

CC(=O)/C=C/c1ccccc1
active: [5] 70.9 µM | [6] 156 µM | [10] 31.6 µM | [15] 33 µM
not listed: [18] | [20]
inactive: all other assays above

C=CC(=O)OCC(CC)CCCC (centres undefined)
active: [15] 100 µM
inactive: all other assays above

Clc1ccc(-c2ccccc2)cc1
active: [2] 139 µM | [15] 149 µM
not listed: [20]
inactive: all other assays above

CCNCC
not listed: [11] | [14] | [18] | [19]
inactive: all other assays above

C[N+](C)(C)CC(=O)[O-]
not listed: [4] | [10] | [11] | [14] | [18]
inactive: all other assays above

O=CNC(N1CCN(C(NC=O)C(Cl)(Cl)Cl)CC1)C(Cl)(Cl)Cl (centres undefined)
active: [10] 15.3 µM | [18] 148 µM
not listed: [6]
inactive: all other assays above

COC(=O)COc1ccc(Cl)cc1Cl
not listed: [3] | [20]
inactive: all other assays above

CC(C)COP(=O)(OCC(C)C)OCC(C)C
active: [3] 73.3 µM | [10] 55.8 µM | [15] 37 µM
not listed: [19]
inactive: all other assays above

ClC1=C(Cl)[C@]2(Cl)[C@@H]3[C@@H](Cl)[C@H](Cl)C[C@@H]3[C@@]1(Cl)C2(Cl)Cl
active: [4] 36.6 µM
not listed: [3] | [19] | [20]
inactive: all other assays above

CC(C)C#N
not listed: [5] | [10] | [18]
inactive: all other assays above

CCCCOC(=O)CCC(=O)OCCCC
not listed: [10] | [14] | [19]
inactive: all other assays above
